As usually defined, the AC50 is the concentration giving half of the maximal activity seen.

Each structure is given as a SMILES string. Calls of active or inactive are those of the source. Rule for the calls: active = hit-call score of the fitted dose curve at least 0.9, where 1 is the maximum; inactive = score below 0.9.

This is an account of results in PubChem BioAssay (EPA / NIEHS).

Read-out in this experiment: CYP2E1 (gene 1571)
Put plainly: LTEA_HepaRG_CYP2E1: Life Technologies and Expression Analysis (LTEA) Assay for CYP2E1 using HepaRG (AID 2283485). The note with it: mRNA level, 48 h; actives raise or lower the signal. An outline of the steps: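 Readout is qRT-PCR of CYP2E1 mRNA, normalized to three housekeeping genes and fitted bidirectionally against 0.5% DMSO. HepaRG cells were dosed 48 h at eight concentrations, highest 100 uM with half-log dilutions.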
Take `CC(C)(O)C(=O)Nc1ccc([N+](=O)[O-])c(C(F)(F)F)c1`: the AC50 is 37.1 µM (active).

As to `CCC(C)(CC)c1cc(NC(=O)c2c(OC)cccc2OC)on1`, the half-maximal activity concentration (AC50) was 15 µM (active).

With `Cc1ccccc1O`, the molecule was called inactive.

Regarding `CN(C)CCO`, the molecule was classed as inactive.

Take `Cc1ccccc1CO[C@@H]1C[C@@]2(C(C)C)CC[C@]1(C)O2`: the AC50 was 50 µM (active).

Consider `Cc1cc(-c2ccc(N)c(C)c2)ccc1N`, for which the half-maximal activity concentration (AC50) was 16.3 µM (active).

Regarding `c1cc2ccc3cccc4ccc(c1)c2c34`, the AC50 was 29.6 µM (active).

As to `Oc1c(Cl)c(Cl)c(Cl)c(Cl)c1Cl`, the AC50 was 1.94 µM (active).

As for `O=NN(c1ccccc1)c1ccccc1`, the molecule was called inactive.

For `Clc1ccc(C(c2ccccc2Cl)C(Cl)(Cl)Cl)cc1` (configuration not stated), the AC50 was 39.8 µM (active).

In the case of `NS(=O)(=O)C(F)(F)C(F)(F)C(F)(F)C(F)(F)C(F)(F)C(F)(F)C(F)(F)C(F)(F)F`, the AC50 is 6.73 µM (active).

For `O=S(=O)(O)C(F)(F)C(F)(F)C(F)(F)C(F)(F)F`, the outcome was inactive.

For the molecule `Nc1ccc(-c2ccc(N)cc2)cc1`, the AC50 is 12.3 µM (active).

With `C=CC(N)=O`, the molecule was called inactive.

With `CCOCCOC(C)=O`, the molecule was called inactive.

On to `O=C(O)C(F)(F)C(F)(F)C(F)(F)C(F)(F)C(F)(F)C(F)(F)C(F)(F)C(F)(F)F`, for which the AC50 is 93.9 µM (active).

As for `CCCCCCCCCc1ccc(O)cc1`, the result was inactive.

For the molecule `CO/C=C(/C(=O)OC)c1ccccc1COc1cccc(C(F)(F)F)n1`, the concentration at half-maximal activity (AC50) was 3.61 µM (active).

In the case of `ClC1=C(Cl)[C@]2(Cl)[C@@H]3[C@@H]4C[C@@H]([C@H]5O[C@@H]45)[C@@H]3[C@@]1(Cl)C2(Cl)Cl`, the AC50 is 22.4 µM (active).

For the molecule `Cc1ccccc1[N+](=O)[O-]`, the molecule was called inactive.

On to `Oc1ccc(Cl)cc1Cl`, for which the call was inactive.

For `Clc1ccc(C(Cl)(Cl)Cl)cc1`, the outcome was inactive.

Regarding `C=CC(=O)NCNC(=O)C=C`, the AC50 was 50 µM (active).

With `C1CC2OC2CC1C1CO1` (configuration not stated), the call was inactive.

As to `O=C(NC(=O)c1c(F)cccc1F)Nc1cc(Cl)c(OC(F)(F)C(F)F)c(Cl)c1`, the half-maximal activity concentration (AC50) was 11.6 µM (active).

Take `O=C(NC(=O)c1cc(F)c(F)cc1Cl)Nc1cc(F)ccc1N1CCC(C(=O)O)CC1`: the AC50 was 10.3 µM (active).

As for `ClC(Cl)=C(c1ccc(Cl)cc1)c1ccc(Cl)cc1`, the AC50 was 50.7 µM (active).

For the molecule `CCC(C)(c1ccc(O)cc1)c1ccc(O)cc1`, the result was inactive.

Consider `COS(=O)(=O)OC`, for which the call was inactive.

With `N#Cc1ccc(N(CC(N)=O)CC(F)(F)F)cc1C(F)(F)F`, the AC50 is 0.537 µM (active).

On to `CCC(=O)O[C@H]1CC[C@H]2[C@@H]3CCC4=CC(=O)CC[C@]4(C)[C@H]3CC[C@]12C`, for which the AC50 was 3.12 µM (active).

Consider `CCCCCCCCOC(=O)c1ccccc1C(=O)OCCCCCCCC`, for which the result was inactive.
